The sequences below were run against CTNNBL1 (assay: pooled miR-30 sensor sort-seq; sequence = guide strand). Settings: shRNA.
Further: reference of the scale not given here.

| Sequence | sensor-assay potency score (higher = more potent) |
| --- | --- |
| TACAGCATTCAGCTCCACCAGA | -0.685 |
| ATCTCTGTCAATAATCTGCAGC | -0.982 |
| TGAACTTCTCTGGATTGTCTGG | -0.725 |
| ATCTGTATTATCGTGTCCGAGC | -1.22 |
| TTAAACACGGATAACTGCTGAA | -0.397 |
| TATCGTGTCCGAGCAAGCCGAG | -1.14 |

Each sequence was assayed against CTSB in the same assay as above. Settings: shRNA.

| Sequence | sensor-assay potency score (higher = more potent) |
| --- | --- |
| TAAACATAACTCTCTGGGGTGG | -0.755 |
| TTGGCAACCAGCCAGTAGGGTG | -1.27 |
| TCGGTAAACATAACTCTCTGGG | -0.352 |
| TTGGTGTGGATGCAGATCCGGT | -1.05 |
| TCTCTGATCTCTTTGATGGTGG | -0.142 |
| TATCCGTAGTGCTTGTCCTGTT | -0.438 |
| TTTGTTGACATAGTTGACCAGC | -0.0911 |
| TGACGTGTTGGTACACTCCTGA | 0.569 |
| TTTTTGTAGATCTCGGCCATGA | -0.154 |
| TTTCTTGTCCAGAAGTTCCAAG | -1.12 |
| TTGTCCTGTTTGTAGGTCGGGC | -0.855 |
| TAACTTGACAGGGTGAAGCTGT | -0.16 |
| TTTTCTTGTCCAGAAGTTCCAA | -0.152 |
| TTCCACAGTGATCCTGTCCTCT | -0.145 |
| TTGTAGAGCAGGAAGTCCGAAT | -0.653 |
| TTGTCCAGAAGTTCCAAGCTTC | -0.113 |
| TTCTGATTCGATTCCACAGTGA | -0.73 |
| TTCTCGCTATTGGAGACGCTGT | -1.66 |
| TCACAGATCTTGCTACACTTGG | -0.121 |
| TAGTTGACCAGCTCATCCGACA | -0.966 |
| TTCTATTAAAGAATCATGCTGA | 0.656 |
| TTGTAGGTCGGGCTGTAGCCAG | -1.22 |
| ATAGTTGACCAGCTCATCCGAC | -0.423 |
| TGTTGGTACACTCCTGACTTGT | -1.2 |

The sequences below were run against CTSH in the same assay as above. Settings: shRNA.

| Sequence | sensor-assay potency score (higher = more potent) |
| --- | --- |
| TTATCTTCCTCCAGTTGCTGGC | -0.0224 |
| TTCCTCGTCATAGATTGTGATG | -1.43 |
| TTCTATACATCATGAAGTCCTG | -0.782 |
| TTATCTGGAGTTTTATGGCAGG | -0.729 |
| TTCTCCATACCCAACAGCCAGT | -1.28 |
| TTCAGCAAAGCTCATGTCTGAA | -0.714 |
| TATATGTGGAAAGTAGCCCTTC | 0.309 |
| AAGGACAGCATCTTTCCGGTTG | 0.018 |
| TGTGATGTTGGCTACATCCTTG | -0.0306 |
| TCGTCATAGATTGTGATGTTGG | -0.963 |

Source: the OligoGym collection
